From the supplement of paper PMC4840960
± gives the standard deviation of the averaged measurements.

System: E18 rat cortical neuron-glia co-culture
Assay: fiber score / MBP score (myelination specific beyond OL differentiation) (ratio); higher = more myelination-specific MBP alignment
Conditions: 1 µM; treatment time: 8 days (DIV5-DIV13)
Method in brief: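 Fiber score divided by MBP score is the read-out; fiber score is continuous MBP fiber length per Olig2+ nucleus, and MBP score is thresholded MBP area × intensity per Olig2+ nucleus. Primary E18 rat cortical co-cultures were dissociated with papain and seeded at 20,000 cells/well on poly-d-lysine/laminin 96-well plates. Library compounds at 1 or 5 µM were given in myelination medium from DIV5 to DIV13, after which cells were fixed in 4 % paraformaldehyde, immunostained for MBP and Olig2 with DAPI, and imaged in four 10X fields per well in duplicate wells.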

Point of comparison: CCOC(=O)[C@H](CCc1ccccc1)N[C@@H](C)C(=O)N1[C@H](C(=O)O)C[C@@H]2CCC[C@@H]21 [Ramipril], “fiber score / MBP score” value 0.635 ± 0.29. Against it:
- c1ccc(-c2ccc(C(c3ccccc3)n3ccnc3)cc2)cc1 (configuration not stated) [Bifonazole] — lower, 0.241
- OC[C@H]1O[C@@H](Oc2cc(O)cc(/C=C/c3ccc(O)cc3)c2)[C@H](O)[C@@H](O)[C@@H]1O [Polydatin] — within error, 0.578
- CN1[C@@H](CC(=O)c2ccccc2)CCC[C@H]1C[C@H](O)c1ccccc1 [Lobeline] — higher, 0.981
- NNC(=O)c1ccncc1 [Isoniazid] — within error, 0.85
- Cc1nc2ccccn2c(=O)c1CCN1CCC(C(=O)c2ccc(F)cc2)CC1 [Pirenperone] — within error, 0.876
- N=C(N)NC(=O)c1nc(Cl)c(N)nc1N [Amiloride] — within error, 0.887
- COc1ccc([C@@H]2Sc3ccccc3N(CCN(C)C)C(=O)[C@@H]2OC(C)=O)cc1 [Diltiazem] — within error, 0.782
- CCCC(=O)Nc1ccc(OCC(O)CNC(C)C)c(C(C)=O)c1 (configuration not stated) [Acebutolol] — within error, 0.757
- CC(=O)Nc1nnc(S(N)(=O)=O)s1 [Acetazolamide] — within error, 0.846
- Clc1ccc2c(c1)CCc1cccnc1C2=C1CCNCC1 [Desloratadine] — within error, 0.902
- CCC(=O)O[C@@H]1CC(=O)O[C@H](C)C/C=C/C=C/[C@H](O)[C@H](C)C[C@H](CC=O)[C@H](O[C@@H]2O[C@H](C)[C@@H](O[C@H]3C[C@@](C)(O)[C@@H](OC(=O)CC)[C@H](C)O3)[C@H](N(C)C)[C@H]2O)[C@H]1OC [Midecamycin] — within error, 0.757
